# Screening data (PubChem)
# USP28 inh – human USP28 deubiquitinase inhibition | inhibition, % at 25 µM | Q96RU2 | 47,000 compounds, 3% hits | purified USP28, Ub-rhodamine cleavage fluorescence, 30 min
# OTUD3 inh – human OTUD3 deubiquitinase inhibition; purified OTUD3, Ub-rhodamine fluorescence, 2 h; inhibition, % at 25 µM; 47,000 compounds, 0.7% hits; AID 1645858
# USP17 block – human USP17-like deubiquitinase inhibition; A8MUK1; purified USP17, Ub-rhodamine cleavage fluorescence, 3 h; inhibition, % at 50 µM; 47,000 compounds, 6.5% hits
# Target sequence (A8MUK1 whole entry, looked up): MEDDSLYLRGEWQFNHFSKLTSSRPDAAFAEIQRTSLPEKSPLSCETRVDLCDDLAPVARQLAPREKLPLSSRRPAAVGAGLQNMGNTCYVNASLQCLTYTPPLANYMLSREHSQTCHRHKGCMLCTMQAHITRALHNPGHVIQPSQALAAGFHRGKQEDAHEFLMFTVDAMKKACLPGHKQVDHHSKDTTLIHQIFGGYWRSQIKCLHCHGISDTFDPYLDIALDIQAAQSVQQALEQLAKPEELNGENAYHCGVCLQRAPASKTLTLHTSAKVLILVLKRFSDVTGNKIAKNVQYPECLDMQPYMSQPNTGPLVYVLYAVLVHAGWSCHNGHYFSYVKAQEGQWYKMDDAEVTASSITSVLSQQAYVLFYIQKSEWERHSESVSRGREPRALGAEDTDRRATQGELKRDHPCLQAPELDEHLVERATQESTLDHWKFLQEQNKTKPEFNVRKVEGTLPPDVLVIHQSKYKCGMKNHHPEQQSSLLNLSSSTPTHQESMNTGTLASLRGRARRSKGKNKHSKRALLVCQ
# USP30 block – blocks human USP30 ubiquitin-rhodamine cleavage; inhibition, % at 25 µM; 47,000 compounds, 5.3% hits; AID 1645860; purified USP30, Ub-rhodamine cleavage fluorescence; Q70CQ3
# * = called active by the depositor; i = inactive; . = no result given. An excerpt weighted towards active compounds, which were near 11% of everything screened. Cut-off read from the data, not from the text of the source: active = inhibition above about 30%; inactive = the rest.
SMILES,USP28 inh,OTUD3 inh,USP17 block,USP30 block
CC(C(=O)NCc1ccc2c(c1)OCO2)n1nc(-c2ccccc2)c2cc(Cl)ccc21 (stereo not drawn),16,12,35*,25
CN(C)S(=O)(=O)c1ccc(C(=O)N2CCC(Cn3cccn3)CC2)cc1,-4,-7,-7,-3
O=S(=O)(c1cccc(Cl)c1)N1CCN(c2cnn3cnnc3c2)CC1,10,6,43*,9
COCc1cc(C)nc2sc3c(c12)NC(c1ccc(NC(C)=O)cc1)N(Cc1ccccc1)C3=O (stereo not drawn),6,4,53*,72*
Cc1ccccc1C(=O)c1ccc(C(=O)NC2CCCCCC2)[nH]1,4,4,14,52*
O=C(CCCCCn1c(=O)c2sccc2n(CC(=O)c2ccc(F)cc2)c1=O)NCc1ccccc1Cl,16,4,19,39*
O=C(NCc1ccc(F)cc1)c1cnc2ccccc2n1,-10,-9,-8,-39
O=c1[nH]c(=O)n(Cc2ccccc2)c2c1CN(CCc1ccccc1)CN2,15,25,35*,36*
COc1ccc2cc(-c3cc(C(=O)OCC(=O)NC(C)c4ccccc4)c4ccccc4n3)ccc2c1 (stereo not drawn),-5,-3,0,-38
O=C(c1cc2ccccc2o1)[C@@H]1[C@@H]2CCCN2[C@]2(C(=O)Nc3c(Cl)cccc32)[C@@]12C(=O)Nc1ccccc12,-12,-12,-9,-83
Cc1ccccc1NC(=O)C1CCCN(S(=O)(=O)Cc2ccc(F)cc2)C1 (stereo not drawn),0,6,10,24
O=C(c1cc(-c2ccccn2)n[nH]1)N1CCC2(CC=CCOC2)CC1,-5,-9,-20,-2
COc1ccc(Nc2cc(C(=O)NCCCN(CC(C)C)CC(C)C)c3ccccc3n2)cc1,9,14,17,21
CCOc1ccc(CC(=O)N2CCC([C@@H]3C[C@H](C(F)F)n4nc(C)cc4N3)CC2)cc1,-1,-5,-38,-12
CCCCNC(=O)c1cc2c(=O)n3ccccc3nc2n1CCCOC,-3,0,2,3
CSc1cccc(NC(=O)CCc2ccc3nc(NC(C)=O)sc3c2)c1,11,11,16,54*
Cc1nc(C)c(-c2ccc(SCC(=O)Nc3ccc4c(c3)OCCO4)nn2)s1,-15,-30,-35,-115
COc1ccc(C(=O)c2c[nH]c(C(=O)NCCCn3ccnc3)c2)cc1,14,15,18,33*
O=C(NCc1cnn2ccccc12)c1ccc(Cn2ccnc2)cc1,9,10,4,5
O=C(CSc1nnc2n1CCCCC2)Nc1ccc2[nH]c(=O)[nH]c2c1,33*,-6,68*,28
Cc1ccc(NC(=O)CCc2nc3c(C)nn(-c4ccccc4)c3n(C)c2=O)cc1C,5,4,27,7
C[C@H]1CC[C@H]2[C@@H](C=C[C@@H]3COC(=O)[C@@]32C)C1,3,3,6,0
O=S(=O)(Nc1ccccc1Oc1ccccc1)c1ccccc1C(F)(F)F,17,20,27,31*
Cn1nc(C2CCN(C(=O)Cc3cccc(F)c3)CC2)c2nccnc21,7,-11,34*,-9
Cc1ccc(C(=O)N2CCc3cc(-c4nc(NC(=O)CN5CCCCCC5)sc4C)ccc32)cc1,5,6,13,3
SMILES,USP28 inh,OTUD3 inh,USP17 block,USP30 block
O=C(NCc1ccc(F)cc1)c1noc2c1CCc1sccc1-2,-17,-6,1,19
O=C(CCc1ccccc1)N1CCN(c2nc3c(F)cc(F)cc3s2)CC1,19,19,16,35*
O=C1CN(Cc2ccccc2)S(=O)(=O)c2ccccc2N1Cc1ccccc1F,-2,3,-6,17
Cn1c(SCCOc2ccccc2Cl)nnc1-c1ccc2c(c1)OCCO2,38*,8,17,39*
COc1cccc(C(=O)Nc2ccccc2-c2nc3ccc(C)cc3[nH]2)c1,5,0,9,4
Cc1nc(N2CCOCC2)ncc1-c1cc(=O)[nH]c(NCCc2ccccc2)n1,2,4,17,34*
COc1cccc(C(=O)Nc2nc3ccc(S(=O)(=O)N4CCOCC4)cc3s2)c1OC,.,-3,47*,.
CCOC(=O)Cc1c(C)nc2c(-c3ccccc3)c(C)nn2c1C,-1,-9,-1,-18
O=C1COc2ccc(C(=O)COC(=O)CCc3nc4ccccc4s3)cc2N1,32*,14,48*,30*
CN(C)C=Nc1nnc(/C(C#N)=C/c2ccc(Cl)cc2Cl)s1,-233,-196,-133,i
COc1cccc(C2C3=C(NCCN=C3c3ccccc3)C(=O)N2c2ccccc2)c1 (stereo not drawn),4,-7,-11,-11
Cc1cc(C)cc(C(=O)NC(C)C(=O)N2CCN(c3ccccn3)CC2)c1 (stereo not drawn),11,6,6,12
COCCn1c(=S)[nH]c2cc(C(=O)NCCSCc3ccccc3)ccc2c1=O,17,8,27,71*
CC1CCc2noc(C3CCN(C(=O)c4ccnn4C)CC3)c2C1 (stereo not drawn),11,12,9,16
Cc1ccc(CNC(=O)C(C)n2cnc3nc(N4CCCCC4)ncc3c2=O)cc1 (stereo not drawn),2,7,5,15
COc1ccc(CC(=O)Nc2cccn3c(C)nnc23)cc1Cl,8,-11,-20,-93
COC(=O)c1ccc(C(=O)OC)c(N2C(=O)CSCC2=O)c1,13,13,20,49*
N#Cc1ccc(NC(=O)Nc2ccc(OCc3ccccc3)cc2)cc1,10,2,34*,17
Cc1ccccc1NC(=O)C1CCCN(S(=O)(=O)Cc2ccccc2)C1 (stereo not drawn),11,12,32*,23
Cc1nn(-c2nc3ccccc3o2)c2c1C(c1ccc(C#N)cc1)CC(=O)N2 (stereo not drawn),2,3,3,19
Cc1ccc(CNC(=O)N2CCC(c3nc(C(=O)N4CCCC4)c(C)o3)CC2)cc1,-15,0,-11,-4
O=C(CCCCn1c(=O)c2ccccc2n(CC(=O)Nc2ccc3c(c2)OCCO3)c1=O)NCc1ccco1,14,8,16,27
Cc1cc(F)ccc1NC(=O)C1CCN(c2cnc(N3CCCCC3)nc2)CC1,33*,4,-12,-7
Cc1ccc(-c2ncc(NC(=O)COc3ccc(F)cc3)cn2)cc1,11,2,4,12
N#Cc1ccc(COc2ncnc3scc(-c4ccccc4)c23)cc1,35*,0,-9,10
SMILES,USP28 inh,OTUD3 inh,USP17 block,USP30 block
COc1ccc(CCC(=O)Nc2ccc3c(c2)Sc2ncccc2C(=O)N3C)cc1,55*,3,-8,-70
Cc1cccc(C(=O)NCC(=O)N2CCN(c3ccc(Cl)cc3)CC2)c1,4,2,33*,41*
Cc1cccc(OCC(=O)Nc2nc3c(s2)CCCC3)c1,48*,19,13,24
COc1ccc(NC(=O)Nc2ccc(F)c(-c3nnc(-c4ccccc4)o3)c2)c(OC)c1,3,12,19,40*
COc1ccccc1CNC(=O)c1noc2c1CCc1sccc1-2,29,18,26,30*
COc1ccc(NC(=O)CN2CCC3(CCC2=O)NC(=O)c2ccccc2N3)cc1 (stereo not drawn),-3,-3,-10,-5
